Laboratory results published in PubChem BioAssay (NCI).
This is part of a sample that, as a whole, favours compounds with a hit. Of some 83,000 tested, about 20% had one in any assay.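 Values shown are percent growth following 48 h exposure of cells in 96-well plates to a single concentration of compound; below 10 was considered active.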 Unmarked numbers belong to inactive results. Active and inactive are the calls of the source.

Tests used:
Experiment in all cases: NCI-60 one-dose screen, 48 h (100 = growth as untreated, 0 = no growth, -100 = all killed)
Settings in all cases: 10 µM unless noted
NCI-H23 lung = system: NCI-H23 lung
NCI-H226 lung = system: NCI-H226 lung
NCI-H322M lung = system: NCI-H322M lung
HOP-62 NSCLC = system: HOP-62 NSCLC
NCI-H460 lung = system: NCI-H460 lung
HOP-92 NSCLC = system: HOP-92 NSCLC
NCI-H522 lung = system: NCI-H522 lung
A549/ATCC NSCLC = system: A549/ATCC NSCLC
786-0 renal = system: 786-0 renal
COLO 205 colon = system: COLO 205 colon
DU-145 prostate = system: DU-145 prostate
K-562 leukemia = system: K-562 leukemia
MALME-3M melanoma = system: MALME-3M melanoma
MDA-MB-231 breast = system: MDA-MB-231 breast
RXF 393 renal = system: RXF 393 renal
SF-268 CNS = system: SF-268 CNS
SF-295 CNS = system: SF-295 CNS
SF-539 CNS = system: SF-539 CNS
UACC-257 melanoma = system: UACC-257 melanoma
M14 melanoma = system: M14 melanoma

Structure (SMILES) | growth (NCI-H23 lung) | growth (NCI-H226 lung) | growth (NCI-H322M lung) | growth (HOP-62 NSCLC) | growth (NCI-H460 lung) | growth (HOP-92 NSCLC) | growth (NCI-H522 lung) | growth (A549/ATCC NSCLC) | growth (786-0 renal) | growth (COLO 205 colon) | growth (DU-145 prostate) | growth (K-562 leukemia) | growth (MALME-3M melanoma) | growth (MDA-MB-231 breast) | growth (RXF 393 renal) | growth (SF-268 CNS) | growth (SF-295 CNS) | growth (SF-539 CNS) | growth (UACC-257 melanoma) | growth (M14 melanoma)
COc1ccc(OC)c(-c2c(C#N)c(-c3cccs3)nc3c2c(-c2ccccc2)nn3-c2ccccc2)c1 | 105% | 102% | 110% | 105% | 101% | 106% | 87.8% | 101% | 103% | 110% | 111% | 106% | 106% | 105% | 109% | 97.4% | 101% | 93.5% | 105% | 105%
CS(=O)(=O)Nc1cc(-c2ccc3ncnc(Nc4ccc5c(cnn5Cc5ccccn5)c4)c3c2)cnc1Cl | 76.7% | 81.3% | 86.2% | 68.8% | 85.8% | 2.29% (active) | 67.9% | 89.2% | 84.3% |  | 90% | 92.1% | 39.5% | 71.5% | 72.8% | 51.5% | 91.5% | 69.9% | 88.1% | 75.5%
CCN1C(=O)N(CC)C2C1NN=c1s/c(=C\c3ccc(Cl)cc3Cl)c(=O)n12 (centres undefined) | 28.4% | 48.8% | 42.4% | 33.5% | 5.72% (active) | 50.8% | -8.78% (active) | 14.6% | 20.6% | -7.91% (active) | 6% (active) | -83.7% (active) | 50.4% | 12.4% | 61.1% | 42.3% | 12.8% | -12.6% (active) | 68.6% | 13.8%
COc1cc(N2C(=O)[C@H](O)C2c2ccc(SC)cc2)cc(OC)c1OC (some centres undefined) | 23% | 68.6% | 37.1% | 21.6% | 5.6% (active) | 26.1% | -19.8% (active) | 17% | 11.3% | -53.3% (active) | 3.72% (active) | 5.68% (active) | 71.7% | 30.3% | 15.3% | 28.1% | 10.1% | 16.3% | 42.1% | 6.4% (active)
Cn1cccc1C(=O)C1C(c2cccc([N+](=O)[O-])c2)C2C3CCCCC3CN2C12C(=O)Nc1ccc(Cl)cc12 (centres undefined) | 49.3% | 41.5% | 75.6% | 62.3% | 37.3% | 35% | 52.3% | 29.1% | 66.4% | 20.6% | 38.7% | 33.4% | 68.1% | 55.6% | -16.8% (active) | 52.3% | 82.3% | 77.2% | 70.7% | 52.4%
CC(C)NC1CCC(Nc2ccnc3cc(Cl)ccc23)CC1 (centres undefined) | 101% | 83.6% | 88.2% | 78.1% | 101% | 46.8% | 78.5% | 91.1% | 90.4% |  | 111% | 56.3% | 85.4% | 76.5% | 49.2% | 99.6% | 96.6% | 97.5% | 88.6% | 93.2%
CC(=O)OCc1nc(C#N)c(N(C)C)o1 | 102% | 97.3% | 99.8% | 91.4% | 103% | 83% | 90.3% | 92.5% | 95% |  | 110% | 99.2% | 97.8% | 94.9% | 87.6% | 99.6% | 108% | 92.1% | 92.8% | 99.8%
Cc1ccc(Sc2nnc(/N=C3\C(=O)Nc4ccccc43)s2)cc1 | 107% | 106% | 97.1% | 96.5% | 104% | 96.4% | 94.6% | 92.1% | 99.5% |  | 114% | 95.5% | 102% | 104% | 120% | 98.9% | 105% | 101% | 94.2% | 101%
Brc1ccc2[nH]cc(-c3nonc3-c3c[nH]c4ccccc34)c2c1 | 45.2% | 66.7% | 30.9% | 43.4% | 12.2% | 32.1% | 13.6% | 35.9% | 67.3% |  | 44.6% | 10.4% | 56.8% | 11.6% | 77.6% | 44.9% | 33.3% | 59.9% | 56.9% | 24.7%
CNC(=O)c1c(NC(=O)c2ccc(C(F)(F)F)cc2)sc2c1CCC(=O)C2 | -5.25% (active) | 9.17% (active) | 29.5% | 14.5% | 4.57% (active) | -35.8% (active) | -26.1% (active) | 13.7% | 10.3% | -36.1% (active) | 29% | 7.84% (active) | -9.54% (active) | -37.1% (active) | -7.89% (active) | 9.61% (active) | -9.06% (active) | -58.6% (active) | 1.26% (active) | -11.6% (active)
O=C1c2cc(Cl)ccc2S(=O)(=O)c2c(NCCCNCCO)nc3ccccc3c21 | 25.7% | 27.4% | 73.8% | 42.3% | 22.5% | -66% (active) | -77.1% (active) | 43.3% | 2.5% (active) | -81.2% (active) | -24.7% (active) | 0.0837% (active) | -81.4% (active) | -70.7% (active) | -36.5% (active) | 31.8% | 40.6% | -18% (active) | 10.3% | -37.9% (active)
O=C(/C=C/c1ccccc1)c1cccc(OCCCOc2cccc(C(=O)/C=C/c3ccccc3)c2)c1 | 95.5% | 108% | 105% | 116% | 101% | 101% | 90.3% | 87.2% | 92.9% | 94.1% | 100% | 46.4% | 107% | 97.4% | 94.9% | 104% | 94.2% | 107% | 96.4% | 95%
O=C(Nc1nn(-c2ccc(Cl)cc2Cl)nc1-c1ccccc1)c1ccccc1 | 97.2% | 98.6% | 99.2% | 77.3% | 107% | 86.9% | 87.2% | 94.7% | 94.3% | 99.3% | 131% | 91.9% | 80.2% | 98.3% | 111% | 107% | 56.9% | 121% | 106% | 87.1%
OCCOCCN(Cc1ccccn1)Cc1cc(I)cc(I)c1O | 90.2% | 83.1% | 82.9% | 84.9% | 59.5% | 90.2% | 74.4% | 88.5% | 85.2% | 107% | 87.8% | 107% | 87.8% | 96% | 81.1% | 81.4% | 59.3% | 90.8% | 104% | 81.1%
OCCNCCCOc1ccc2ncnc(Nc3ccc(Oc4cccc(C(F)(F)F)c4)c(Cl)c3)c2c1 | 63.8% | 85.2% | 21.5% | 66.5% | -82.5% (active) | 40.5% | 30.8% | 23.8% | -4.05% (active) |  | 16.3% | 1.39% (active) | 41.1% | -18% (active) | -49.3% (active) | 56% | 39.7% | -46.3% (active) | 54.9% | -60.3% (active)
